Records with an inconclusive call do not appear. Calls of active or inactive are those of the source. Unless noted, calls come from the whole dose curve; as a rule, active = well fitted curve in the direction sought with a large enough effect; inconclusive = small, poorly fitted or top-dose-only effect, or another doubt; inactive = no such curve, though single readings can be large; an effect the other way counts as inactive or inconclusive.
Experiments:
[1] = target: Lysosomal acid glucosylceramidase (Homo sapiens) (UniProt P04062); experiment: Glucocerebrosidase-p2 (AID 348; in the data active = potency below about 10 µM; note: potency is the fitted concentration of half-maximal effect); conditions: purified GBA, blue fluorogenic substrate, 40 min
Sequence of Lysosomal acid glucosylceramidase (Homo sapiens) (P04062 whole entry, looked up): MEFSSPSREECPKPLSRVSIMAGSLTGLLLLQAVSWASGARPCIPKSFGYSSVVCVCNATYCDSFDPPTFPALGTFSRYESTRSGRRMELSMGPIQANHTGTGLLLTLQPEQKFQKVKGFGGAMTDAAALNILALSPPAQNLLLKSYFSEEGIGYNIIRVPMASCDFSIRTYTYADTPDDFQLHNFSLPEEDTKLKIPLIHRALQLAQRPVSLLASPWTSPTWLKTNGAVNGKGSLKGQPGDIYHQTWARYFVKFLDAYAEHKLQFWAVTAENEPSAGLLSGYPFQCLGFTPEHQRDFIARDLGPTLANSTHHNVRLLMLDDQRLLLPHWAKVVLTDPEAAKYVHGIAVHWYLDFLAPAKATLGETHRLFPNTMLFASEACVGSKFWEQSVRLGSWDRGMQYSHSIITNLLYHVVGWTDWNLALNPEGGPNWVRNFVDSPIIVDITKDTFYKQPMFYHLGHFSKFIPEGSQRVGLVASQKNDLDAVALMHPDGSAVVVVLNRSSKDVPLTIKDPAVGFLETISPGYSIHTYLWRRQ
Procedure, shortened: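 Compounds titrated from 0.6 nM upwards against 0.2 nM enzyme in pH 5.9 citric acid/KH2PO4, taurocholate, tween-20; blue fluorogenic substrate 80 uM, 40 min room temperature, stopped and read Ex 365/Em 440 for AC50.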

[2] = AP1 Signaling Pathway (AID 357; active = well fitted curve in either direction with a large enough effect, not every such curve was filed as active;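 note: ME-180 reporter cells stimulated with EGF at its EC50 level; % is set by controls: 0 for no effect and ±100 for the full control effect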); conditions: ME-180 AP-1-bla reporter, EGF-induced, beta-lactamase ratio, 5 h; at 7.69 µM (top of the series) unless noted
Procedure, shortened: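 Beta-lactamase reporter under AP-1 response element, ME-180 background. Stimulus: EC50 EGF. Compound exposure 5 h, 37 °C. Detection: CCF4, 2.5 h RT, 460/530 nm. Values: AC50 from titration.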

[3] = target: Cytochrome P450 1A2 (Homo sapiens) (UniProt P05177); experiment: p450-cyp1a2 (AID 410; calls by dose curve; note: potency is the fitted concentration of half-maximal effect)
Procedure, shortened: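 Inhibition was calculated relative to 57 uM furafylline (full inhibition). The reaction used human CYP1A2 at 20nM with Luciferin-ME at its Km, 100uM, driven by an NADPH-regenerating system for 60 min at room temperature.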

[4] = NFAT Signaling Pathway (AID 444; active = well fitted curve in either direction with a large enough effect, not every such curve was filed as active;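 note: carbachol stimulus at about its EC50 of 1 µM final; % is set by controls: 0 for no effect and ±100 for the full control effect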); conditions: Jurkat NFAT-bla M1, carbachol, beta-lactamase ratio, 5 h; at 7.69 µM (top of the series) unless noted
Procedure, shortened: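 Read-out: CCF4 FRET ratio (460 nm/530 nm) after 1 h RT dye loading, used for %activity and AC50 from titration series. Cells: Jurkat NFAT-β-lactamase/M1 line, treated with compound plus 1 uM carbachol for 5 h, 37 °C.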

[5] = target: Glucocorticoid receptor (Homo sapiens) (UniProt P04150); experiment: GR-GFP Redistribution (AID 450;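 active = compounds whose dose series gives a full or clear partial fitted curve of increased nuclear translocation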; note: potency is the fitted concentration of half-maximal effect); conditions: U2OS GR-GFP nuclear translocation, laser cytometry, 2 h
Sequence of Glucocorticoid receptor (Homo sapiens) (P04150 whole entry, looked up, the tested form may be a part): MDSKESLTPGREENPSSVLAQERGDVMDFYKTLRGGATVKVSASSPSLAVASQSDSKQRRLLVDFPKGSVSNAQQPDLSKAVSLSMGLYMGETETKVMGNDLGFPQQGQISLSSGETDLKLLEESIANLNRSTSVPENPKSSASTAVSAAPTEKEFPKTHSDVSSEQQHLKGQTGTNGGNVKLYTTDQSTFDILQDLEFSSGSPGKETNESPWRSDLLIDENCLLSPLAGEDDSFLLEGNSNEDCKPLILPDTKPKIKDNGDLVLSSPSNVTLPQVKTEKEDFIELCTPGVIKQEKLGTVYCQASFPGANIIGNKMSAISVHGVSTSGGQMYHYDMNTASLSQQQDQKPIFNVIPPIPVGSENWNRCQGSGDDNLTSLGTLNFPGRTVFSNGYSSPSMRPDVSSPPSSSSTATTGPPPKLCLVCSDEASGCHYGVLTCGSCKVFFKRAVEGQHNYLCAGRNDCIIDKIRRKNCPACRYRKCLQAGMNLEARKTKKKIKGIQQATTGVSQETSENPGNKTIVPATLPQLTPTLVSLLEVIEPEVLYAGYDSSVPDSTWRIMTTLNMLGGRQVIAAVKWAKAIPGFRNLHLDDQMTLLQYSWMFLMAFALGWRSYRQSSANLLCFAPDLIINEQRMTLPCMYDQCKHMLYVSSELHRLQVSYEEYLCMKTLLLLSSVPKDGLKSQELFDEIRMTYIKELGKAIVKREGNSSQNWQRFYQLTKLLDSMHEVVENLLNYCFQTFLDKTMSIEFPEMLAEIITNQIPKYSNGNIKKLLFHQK

[6] = target: Glucocorticoid receptor (Homo sapiens) (UniProt P04150); experiment: GR-EFC Redistribution (AID 451; calls by dose curve; note: potency is the fitted concentration of half-maximal effect); conditions: CHO-K1 GR-EFC translocation, beta-gal luminescence, 2 h
Procedure, shortened: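 Translocation of GR-ED fusion to nuclear EA restores b-gal, read by luminescence after 1 h room-temperature detection. Engineered CHO-K1 biosensor cells, 1,000/well, exposed 2 h at 37 C to titrations up to 46 uM final.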

[7] = target: Mitogen-activated protein kinase 10 (Mus musculus) (UniProt Q61831); experiment: JNK3 AlphaScreen Assay (AID 530; active = well fitted curve in either direction with a large enough effect, not every such curve was filed as active;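 note: kinase came from lysate of stimulated human HepG2 cells; signal reports phosphorylation of biotinylated GST-cJun 1-79 at Ser73 with 10 µM ATP; % is set by controls: 0 for no effect and ±100 for the full control effect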)
Procedure, shortened: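 Room-temperature AlphaScreen kinase assay; pre-activated HepG2 lysate as JNK3 source, biotin-GST-cJun(1-79) substrate, 10 uM ATP, compound 15 min preincubation.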

[8] = target: Cytochrome P450 3A4 (Homo sapiens) (UniProt P08684); experiment: qHTS Assay for Activators of Cytochrome P450 3A4 (AID 885); note: nearly all actives have a fitted effect of over 65% in size
Procedure, shortened: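 Quantitative HTS format: compounds preincubated with 20nM human CYP3A4 and Luciferin-PPXE substrate at KM, reaction started by NADPH regeneration, stopped after 60 min, luciferase luminescence read 20 min later.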

[9] = target: Dual specificity protein kinase CLK4 (Homo sapiens) (UniProt Q9HAZ1); experiment: qHTS Assay for Inhibitors of CDC-like Kinase 4 (Kinase-Glo Assay) (AID 1770); note: potency is the fitted concentration of half-maximal effect; nearly all actives have a fitted effect of over 65% in size
Sequence of Dual specificity protein kinase CLK4 (Homo sapiens) (Q9HAZ1 whole entry, looked up): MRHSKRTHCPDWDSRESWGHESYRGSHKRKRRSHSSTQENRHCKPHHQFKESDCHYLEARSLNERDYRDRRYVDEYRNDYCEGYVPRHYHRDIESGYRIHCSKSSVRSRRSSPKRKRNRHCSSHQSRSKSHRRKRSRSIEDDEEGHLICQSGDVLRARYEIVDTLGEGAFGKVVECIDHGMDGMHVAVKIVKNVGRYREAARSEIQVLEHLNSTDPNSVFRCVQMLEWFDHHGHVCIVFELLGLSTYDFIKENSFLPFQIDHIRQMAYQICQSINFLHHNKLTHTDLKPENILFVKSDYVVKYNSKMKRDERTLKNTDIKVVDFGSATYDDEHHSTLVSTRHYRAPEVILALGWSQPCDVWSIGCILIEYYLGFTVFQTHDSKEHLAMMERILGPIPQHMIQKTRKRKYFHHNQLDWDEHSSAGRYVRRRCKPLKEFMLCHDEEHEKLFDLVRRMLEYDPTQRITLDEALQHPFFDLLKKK
Procedure, shortened: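 Inhibition was judged from remaining ATP, measured by Ultra-Glo luciferase bioluminescence after Clk4 (25 nM) had acted on RS peptide at 1 uM ATP for 4.5 hours, room temperature.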

[10] = target: Dual specificity protein kinase CLK4 (Homo sapiens) (UniProt Q9HAZ1); experiment: qHTS Assay for Inhibitors of CDC-like Kinase 4 (ADP-Glo Assay) (AID 1771); note: potency is the fitted concentration of half-maximal effect; nearly all actives have a fitted effect of over 70% in size
Procedure, shortened: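 Kinase reaction: Clk4 at 25 nM, RS repeat peptide substrate at 100 uM, ATP at 1 uM, 1 hr, room temperature. Product ADP detected as luciferase signal via ADP-Glo.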

[11] = target: Dual specificity protein kinase CLK4 (Homo sapiens) (UniProt Q9HAZ1); experiment: qHTS Assay for Inhibitors of CDC-like Kinase 4 (ADP-FP Assay) (AID 1795); note: potency is the fitted concentration of half-maximal effect; nearly all actives have a fitted effect of over 60% in size
Procedure, shortened: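 Inhibition of ADP formation by 6.25 nM Clk4 is measured using 1 uM ATP and 100 uM RS repeat peptide over one hour. Produced ADP displaces a fluorescent tracer from antibody, lowering polarization.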

[12] = target: Ubiquitin carboxyl-terminal hydrolase 1 (Homo sapiens) (UniProt O94782); experiment: Inhibitors of USP1/UAF1: Pilot qHTS (AID 504865);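 note: rhodamine fluorescence freed from ubiquitin-rhodamine substrate followed over time; top concentration of the series differs between compounds; % is set by controls: 0 for no effect and ±100 for the full control effect; nearly all actives have a fitted effect of over 35% in size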
Sequence of Ubiquitin carboxyl-terminal hydrolase 1 (Homo sapiens) (O94782 whole entry, looked up): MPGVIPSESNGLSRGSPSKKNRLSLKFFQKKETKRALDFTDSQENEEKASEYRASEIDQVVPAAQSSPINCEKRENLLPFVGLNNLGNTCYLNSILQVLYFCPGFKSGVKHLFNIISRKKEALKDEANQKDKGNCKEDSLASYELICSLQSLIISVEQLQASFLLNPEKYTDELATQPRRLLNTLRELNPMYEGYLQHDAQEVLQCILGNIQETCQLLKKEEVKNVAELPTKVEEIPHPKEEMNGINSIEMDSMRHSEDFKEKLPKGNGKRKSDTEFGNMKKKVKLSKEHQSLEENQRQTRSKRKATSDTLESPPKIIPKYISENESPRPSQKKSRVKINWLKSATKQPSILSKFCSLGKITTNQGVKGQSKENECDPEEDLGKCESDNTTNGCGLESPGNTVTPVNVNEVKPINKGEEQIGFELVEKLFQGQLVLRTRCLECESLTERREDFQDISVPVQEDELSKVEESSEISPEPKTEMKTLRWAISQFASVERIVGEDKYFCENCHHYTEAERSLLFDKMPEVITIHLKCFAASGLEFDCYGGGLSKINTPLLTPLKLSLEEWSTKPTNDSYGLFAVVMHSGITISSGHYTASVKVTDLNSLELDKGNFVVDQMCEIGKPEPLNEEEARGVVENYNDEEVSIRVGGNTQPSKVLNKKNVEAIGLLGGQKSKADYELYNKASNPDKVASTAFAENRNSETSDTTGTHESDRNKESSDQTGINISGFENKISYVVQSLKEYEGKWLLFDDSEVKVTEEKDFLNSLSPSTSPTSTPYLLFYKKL
Procedure, shortened: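 Kinetic fluorescence assay: 1nM USP1/UAF1, 15 min compound preincubation, then 150nM Ub-Rho; 480/540 nm.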

[13] = target: Calcium and integrin-binding protein 1 (Homo sapiens) (UniProt Q99828); experiment: Primary qHTS for Identification of Calcium Integrin Binding Protein 1 (CIB1) Competitor (AID 1508620);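 note: GST tagged CIB1 binding a fluorescein labelled alphaIIb integrin peptide tracer; top concentration of the series differs between compounds; % is set by controls: 0 for no effect and ±100 for the full control effect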
Sequence of Calcium and integrin-binding protein 1 (Homo sapiens) (Q99828 whole entry, looked up): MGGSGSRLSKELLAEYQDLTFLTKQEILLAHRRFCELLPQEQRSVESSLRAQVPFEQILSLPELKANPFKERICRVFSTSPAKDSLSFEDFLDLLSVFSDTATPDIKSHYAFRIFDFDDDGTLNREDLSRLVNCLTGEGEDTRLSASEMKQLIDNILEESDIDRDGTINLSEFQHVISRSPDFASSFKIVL
Procedure, shortened: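 CIB1-GST (1 uM final) and compound incubated 15 min at room temperature before adding FITC-alphaIIb peptide tracer (100 nM final). Competition for binding read by fluorescence polarization (ex 480, em 540) after another 15 min at room temperature.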

[14] = Primary qHTS for small molecule stabilizers of the endoplasmic reticulum resident proteome: Secreted ER Calcium Modulated Protein (SERCaMP) assay (AID 1508630); note: % is set by controls: 0 for no effect and ±100 for the full control effect
Procedure, shortened: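 GLuc-SERCaMP-expressing SH-SY5Y cells, pretreated 16 h with compound, are challenged with thapsigargin to empty ER calcium stores; after 4 h, coelenterazine is added directly to the medium and luminescence is imaged.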

[15] = target: Rap guanine nucleotide exchange factor 3 (Homo sapiens) (UniProt O95398); experiment: Confirmatory qHTS for antagonist of cAMP-regulated guanine nucleotide exchange factor 3 (EPAC1) (AID 1645880);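 note: plate controls were DMSO only for no effect and full effect of the ATA control for full effect; nearly all actives have a fitted effect of over 55% in size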
Sequence of Rap guanine nucleotide exchange factor 3 (Homo sapiens) (O95398 whole entry, looked up): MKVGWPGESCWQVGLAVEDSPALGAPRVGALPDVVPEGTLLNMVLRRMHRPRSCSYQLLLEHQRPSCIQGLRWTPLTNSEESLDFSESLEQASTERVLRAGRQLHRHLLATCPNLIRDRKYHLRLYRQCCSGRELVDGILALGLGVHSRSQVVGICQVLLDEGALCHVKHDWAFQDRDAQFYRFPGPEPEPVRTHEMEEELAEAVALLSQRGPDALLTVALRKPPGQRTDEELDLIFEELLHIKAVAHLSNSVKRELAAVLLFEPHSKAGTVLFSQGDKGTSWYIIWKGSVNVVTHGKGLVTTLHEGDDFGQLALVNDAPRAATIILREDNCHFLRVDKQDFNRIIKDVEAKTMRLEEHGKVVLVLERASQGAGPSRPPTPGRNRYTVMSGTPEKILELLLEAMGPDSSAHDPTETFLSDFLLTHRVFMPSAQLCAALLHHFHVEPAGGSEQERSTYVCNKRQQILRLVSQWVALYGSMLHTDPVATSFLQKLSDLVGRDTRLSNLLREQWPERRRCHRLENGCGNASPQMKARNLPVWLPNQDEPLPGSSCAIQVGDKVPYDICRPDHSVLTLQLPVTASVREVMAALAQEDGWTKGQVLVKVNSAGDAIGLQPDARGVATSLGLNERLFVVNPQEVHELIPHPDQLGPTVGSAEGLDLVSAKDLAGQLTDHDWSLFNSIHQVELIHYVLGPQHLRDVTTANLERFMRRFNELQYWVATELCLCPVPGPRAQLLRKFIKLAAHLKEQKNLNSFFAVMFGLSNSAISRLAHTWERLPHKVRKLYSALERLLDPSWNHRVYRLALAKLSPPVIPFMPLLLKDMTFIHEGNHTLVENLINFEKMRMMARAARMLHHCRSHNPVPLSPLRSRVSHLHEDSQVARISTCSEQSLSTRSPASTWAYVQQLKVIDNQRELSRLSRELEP
Procedure, shortened: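 Nucleotide exchange uses 100 nM EPAC1, 250 nM RAP1B-BODIPY-GDP and 50 uM GDP, with compounds in a concentration-titration series. After 5 min at room temperature, fluorescence (480 nm ex/540 nm em) is read every 5 min for 30 min. Data are normalized to control ATA and DMSO.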

[16] = target: Rap guanine nucleotide exchange factor 3 (Homo sapiens) (UniProt O95398); experiment: Confirmatory qHTS for agonist of cAMP-regulated guanine nucleotide exchange factor 3 (EPAC1) (AID 1645881);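 note: EPAC1 catalysed release of BODIPY-GDP from Rap1B seen as fluorescence loss; 100% = effect of cAMP agonist control; nearly all actives have a fitted effect of over 75% in size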
[17] = target: Rap guanine nucleotide exchange factor 4 (Homo sapiens) (UniProt Q8WZA2); experiment: Confirmatory qHTS for agonist of cAMP-regulated guanine nucleotide exchange factor 4 (EPAC2) (AID 1645884);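 note: nucleotide exchange releases bodipy-GDP from Rap1 and this lowers its fluorescence; % is set by controls: 0 for no effect and ±100 for the full control effect; nearly all actives have a fitted effect of over 65% in size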
Sequence of Rap guanine nucleotide exchange factor 4 (Homo sapiens) (Q8WZA2 whole entry, looked up): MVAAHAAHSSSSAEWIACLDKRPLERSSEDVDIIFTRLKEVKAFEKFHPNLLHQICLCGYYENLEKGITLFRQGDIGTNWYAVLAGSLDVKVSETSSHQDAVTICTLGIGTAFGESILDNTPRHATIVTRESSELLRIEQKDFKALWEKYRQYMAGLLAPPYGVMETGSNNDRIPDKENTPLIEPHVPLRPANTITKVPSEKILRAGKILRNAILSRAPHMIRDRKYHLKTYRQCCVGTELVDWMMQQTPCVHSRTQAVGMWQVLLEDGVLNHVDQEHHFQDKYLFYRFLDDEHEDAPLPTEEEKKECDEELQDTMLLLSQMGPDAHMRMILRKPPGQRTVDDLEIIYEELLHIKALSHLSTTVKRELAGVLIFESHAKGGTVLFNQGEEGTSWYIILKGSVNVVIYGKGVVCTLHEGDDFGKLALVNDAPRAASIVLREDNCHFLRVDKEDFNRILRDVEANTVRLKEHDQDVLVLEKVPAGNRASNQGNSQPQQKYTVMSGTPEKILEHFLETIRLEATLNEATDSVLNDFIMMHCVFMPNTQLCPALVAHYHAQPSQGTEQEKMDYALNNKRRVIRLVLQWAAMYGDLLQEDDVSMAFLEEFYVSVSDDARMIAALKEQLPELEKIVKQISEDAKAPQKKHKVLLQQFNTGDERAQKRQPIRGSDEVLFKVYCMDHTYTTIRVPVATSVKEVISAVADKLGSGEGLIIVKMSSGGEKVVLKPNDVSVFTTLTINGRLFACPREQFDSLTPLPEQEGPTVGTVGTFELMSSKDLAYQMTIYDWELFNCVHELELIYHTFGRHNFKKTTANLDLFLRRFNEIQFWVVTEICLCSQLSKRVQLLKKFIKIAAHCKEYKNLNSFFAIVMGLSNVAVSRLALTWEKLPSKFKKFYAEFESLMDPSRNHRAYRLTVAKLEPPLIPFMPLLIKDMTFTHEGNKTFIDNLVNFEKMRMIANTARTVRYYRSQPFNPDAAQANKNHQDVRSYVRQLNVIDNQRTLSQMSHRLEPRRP

[18] = target: Rap guanine nucleotide exchange factor 4 (Homo sapiens) (UniProt Q8WZA2); experiment: Confirmatory qHTS for antagonist of cAMP-regulated guanine nucleotide exchange factor 4 (EPAC2) (AID 1645885); note: % is set by controls: 0 for no effect and ±100 for the full control effect; nearly all actives have a fitted effect of over 25% in size
[19] = target: Rap guanine nucleotide exchange factor 3 (Homo sapiens) (UniProt O95398); experiment: Counterscreen qHTS for antagonist of cAMP-regulated guanine nucleotide exchange factor 3 (EPAC1) (AID 1645888);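 note: fluorescence loss as bound BODIPY-GDP is released from Rap1B; % of control where 0% means no effect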
Procedure, shortened: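 Rap1B-BODIPY-GDP 250 nM + GDP 50 uM; cpds 7-pt, final 9.74 nM–152 uM (activator mode) or from 7.32 nM upwards (inhibitor mode); RT; FI 480/540 nm at 5 and 30 min, then ± cAMP, reread.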

[20] = Stat Signaling Pathway (AID 446; active = well fitted curve in either direction with a large enough effect, not every such curve was filed as active); conditions: ME-180 (cervical carcinoma) SIE beta-lactamase reporter, IL-6 stimulated, 5 h; at 7.69 µM (top of the series) unless noted
Procedure, shortened: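 IL-6/STAT signaling read in ME-180 cells via an SIE beta-lactamase reporter. Stimulus was 40 pM IL-6 (its AC50) for 5 hrs, so both activation and inhibition register.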

[21] = target: Cytochrome P450 2D6 (Homo sapiens) (UniProt P10635); experiment: qHTS Assay for Inhibitors and Substrates of Cytochrome P450 2D6 (AID 891); note: potency is the fitted concentration of half-maximal effect; nearly all actives have a fitted effect of over 60% in size
Procedure, shortened: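 Human CYP2D6 (5 nM) with 30 uM Luciferin-ME EGE (at Km) in 100 mM KPO4, compound preincubated 10 min, then NADPH regeneration system for 60 min at room temperature. Luciferin read by luminescence; normalized to 1.43 uM quinidine.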

[22] = target: Cytochrome P450 2C19 (Homo sapiens) (UniProt P33261); experiment: qHTS Assay for Inhibitors and Substrates of Cytochrome P450 2C19 (AID 899); note: potency is the fitted concentration of half-maximal effect; nearly all actives have a fitted effect of over 60% in size
Procedure, shortened: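 Reactions contain 5nM enzyme, 10uM Luciferin-H EGE (KM) and 50mM KPO4; compound preincubates 10 min at 37C, NADPH regeneration starts turnover for 60 min. Luminescence after detection reagent gives activity.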

CN(Cc1ccco1)c1ncnc2ccc(-c3ccoc3)cc12
inactive: Potency [1] > 11.4 µM | activity change, negative = inhibition [2] -16.7% | activity change, negative = inhibition [4] -26.3% | Potency [5] > 46 µM | Potency [6] > 46 µM | outcome [7] | Potency [8] | Potency [12] | Potency [13] | Potency [14] | Potency [15] | outcome [16] | outcome [17] | Potency [18]
active: Potency [3] 2.51 µM | Potency [9] 0.112 µM | Potency [10] 0.112 µM | Potency [11] 0.0501 µM

O=C1Cc2cc(S(=O)(=O)N3CCNCC3)ccc2N1
inactive: Potency [13] | Potency [15] | outcome [16] | activation [17] 3.97% [at 17.1 µM] | activity change, negative = inhibition [18] 9.22% [at 12.7 µM] | outcome [19]

CN(Cc1ccco1)c1ncnc2ccc(-c3ccccc3Cl)cc12
active: Potency [3] 2 µM | Potency [21] 7.94 µM | Potency [22] 3.16 µM | Potency [9] 14.1 µM | Potency [10] 14.1 µM | Potency [11] 4.47 µM
inactive: Potency [1] > 11.4 µM | activity change, negative = inhibition [2] -12% | activity change, negative = inhibition [4] -13.6% | activity, negative = inhibition [20] 11.7% | Potency [5] > 46 µM | Potency [6] > 46 µM | outcome [7] | Potency [12] | Potency [13] | Potency [14] | outcome [16] | outcome [17]
